High-throughput results deposited in PubChem BioAssay by National Center for Advancing Translational Sciences (NCATS).
A549 viability = Nrf2 qHTS screen for inhibitors: counterscreen for cytotoxicity; A549 ARE-Fluc cells, CellTiter-Fluor viability, 18-24 h; Potency, µM (highest dose often 46 µM), inactives show at the highest dose activity change, negative = cytotoxicity, usual class: inhibitors; 390,000 tested, 0.16% active; note: potency is the fitted concentration of half-maximal effect; % is set by controls: 0 for no effect and ±100 for the full control effect
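A549 ARE-Fluc cells in 5% FBS OPTI-MEM, 5000 cells/well, rested 2 h then exposed to compounds in concentration-response for 18-24 h at 37 °C. Viability by CellTiter-Fluor fluorescence (Ex 405/Em 525) after 30 min; luciferase luminescence (BugLite, 15 min, RT) read afterwards.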
TCR activator = Activators of T cell receptors: qHTS campaign; primary human leukocytes, anti-CD3, IL-2 HTRF, 48 h; Potency, µM (titrated, usually from 9.22 µM), inactives show at the top dose activation of IL-2 secretion, hits mostly activators; 330,000 tested, under 10 active; AID 504894, 2011; note: % of control where 0% means no effect
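Activity was scored as IL-2 release from primary human leukocytes given only a TCR signal (a-CD3 beads) plus compound for 48 hr. Detection used a two-antibody HTRF format read at 665nm.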
CCT modulator = High-Throughput Screening for Modulators of Cytosolic Chaperonin Activity; purified chaperonin ATPase assay, HTRF ADP detection, 30 min; activity change, % (no concentration beside the values), hits read low; 360,000 tested, 0.3% active; in the data active = activity change below about -30%; note: % is set by controls: 0 for no effect and ±100 for the full control effect
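ATPase activity: ADP formed was measured by HTRF Transcreener (665/615 nm ratio) after 30 min at 37 deg C with 10 uM ATP. Compounds screened at one 76 uM concentration against 40 or 20 nM TRiC in Tris pH 7.4/KCl/MgCl2/DTT buffer.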
A-T KAP1 phos = qHTS Assay for Identifying a Potential Treatment of Ataxia-Telangiectasia | 320,000 tested, 0.19% active | AID 485349, 2010 | F2112 A-T fibroblasts, KAP-1 phosphorylation AlphaLISA; neocarzinostatin DNA damage 30 min before lysis | Potency, µM (doses to about 57.5 µM), inactives show top-dose activation, usual class: activators; note: potency is the fitted concentration of half-maximal effect; % of control where 0% means no effect; nearly all actives have a fitted effect of over 45% in size
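ATM-like activity read as KAP-1 phosphorylation via AlphaLISA donor/acceptor antibody pairs after lysis and 6 hr at 25C. Cells were ATM-null patient fibroblasts (F2112, hTERT), dosed 60 min, then exposed to the DSB inducer NCS for 30 min.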
Nrf2 ARE act = qHTS of Nrf2 Activators | AREc32 ARE-luciferase reporter (MCF7-derived line), luminescence, 24 h | Potency, µM (highest dose often 46.1 µM), without a hit: at the highest dose activation, actives largely listed as activators | 410,000 tested, 0.31% active | AID 624171, 2012; note: potency is the fitted concentration of half-maximal effect; % of control where 0% means no effect; nearly all actives have a fitted effect of over 65% in size
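AREc32 cells carrying an ARE-driven firefly luciferase, 1000 cells/well in OPTI-MEM with 5% FBS, dosed after overnight attachment and incubated 24 hr at 37 deg C. Steady-Glo luminescence read after 30 min at RT.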
Nrf2 block = Nrf2 qHTS screen for inhibitors. 360,000 tested, 2.1% active. Potency, µM (doses to about 46 µM), without a hit: at the top dose activity change, negative = inhibition, actives largely listed as inhibitors. A549 ARE-Fluc reporter, luciferase luminescence, 18-24 h; note: potency is the fitted concentration of half-maximal effect; % is set by controls: 0 for no effect and ±100 for the full control effect; nearly all actives have a fitted effect of over 60% in size
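Cells were seeded and rested 2 h, then exposed to compounds for 18-24 h. CellTiter-Fluor was read first as a viability measure. BugLite was added 15 min before the final luminescent read of ARE-luciferase activity in A549 cells.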
Active calls of the source: *; [ ] = another dose, or the depositor's remark. Sampled rows, rich in hits. Any-hit rate of the full collection: about 2.6%. Unless noted, calls come from the whole dose curve; as a rule, active = well fitted curve in the direction sought with a large enough effect; inconclusive = small, poorly fitted or top-dose-only effect, or another doubt; inactive = no such curve, though single readings can be large; an effect the other way counts as inactive or inconclusive.

How did Cc1ccc(-c2nnc(SCC(=O)NC(C)(C)C)nc2-c2ccc(C)cc2)cc1 do in these assays?
A549 viability: 0%; Nrf2 ARE act: 0%

How did O=[S+]([O-])(c1c(F)cccc1F)N1CCN([S+](=O)([O-])c2csc3ccccc23)CC1 do in these assays?
A549 viability: 17%; Nrf2 block: -3%

Results for CC(C)NC(=O)C1(C)CCN1CCC(=O)c1ccccc1 (stereo not given) ?
CCT modulator: 1; Nrf2 ARE act: inconclusive

Results for CSc1nc(N)nc(SCC(=O)C23CC4CC(CC(C4)C2)C3)c1C#N ?
A549 viability: -19%; TCR activator: -3%[46.1 µM]; CCT modulator: 1; A-T KAP1 phos: -3%; Nrf2 ARE act: 1%

Results for O=C(Nc1ccccc1NC(=O)NC1CCCCC1)NC1CCCCC1 ?
A549 viability: -1%; CCT modulator: -2; A-T KAP1 phos: 0%; Nrf2 ARE act: 0%

What do the screens show for `O=C(CN1CCN(Cc2ccccc2)CC1)N/N=C/c1cccnc1`?
A549 viability: -8%; TCR activator: -3%; CCT modulator: -36*; A-T KAP1 phos: 2%; Nrf2 ARE act: 2%; Nrf2 block: inconclusive

What do the screens show for `COc1ccc(NC2c3ncccc3C(=O)N2Cc2ccccc2)c(OC)c1` (stereo not given)?
A549 viability: 10%; TCR activator: 8%[46.1 µM]; CCT modulator: -4; A-T KAP1 phos: -3%; Nrf2 ARE act: 0%

How did Cc1ccc(S(=O)(=O)C2(C(=O)NCCc3ccccc3)CC2)cc1 do in these assays?
A549 viability: 4%; TCR activator: 1%; CCT modulator: -1; A-T KAP1 phos: 0%; Nrf2 ARE act: 0%; Nrf2 block: -12%

How did Cc1ccccc1Cn1nc(C)c(NC(=O)c2noc3c2CC(C(C)(C)C)CC3)c1C (stereo not given) do in these assays?
A549 viability: -6%; TCR activator: -1%; CCT modulator: 0; A-T KAP1 phos: -2%; Nrf2 ARE act: 0%; Nrf2 block: 8.2µM*

What do the screens show for `O=C1CCc2cc(S(=O)(=O)Nc3ccc4c(c3)CCC4)ccc2N1`?
A549 viability: 3%; Nrf2 block: inconclusive

How did COC(=O)c1ccc(CSc2cc(C)c3ccccc3n2)o1 do in these assays?
A549 viability: -2%; TCR activator: 3%; CCT modulator: -8; A-T KAP1 phos: 32µM*; Nrf2 ARE act: 2%; Nrf2 block: -9%

Results for Cc1c(CCC(=O)N2CCC[C@H]2C(=O)O)c(=O)oc2c(C)c3oc4c(c3cc12)CCCC4 ?
A549 viability: -9%; TCR activator: -4%; CCT modulator: 0; A-T KAP1 phos: -8%; Nrf2 ARE act: -3%; Nrf2 block: 6.5µM*

How did O=C(CSc1nc2ccccc2c(=O)n1CCCN1CCOCC1)Nc1ccccc1OC(F)F do in these assays?
A549 viability: -14%; TCR activator: 2%[46.1 µM]; CCT modulator: 0; A-T KAP1 phos: 4%; Nrf2 ARE act: -1%; Nrf2 block: -7%

What do the screens show for `COc1ccc(-c2c(C3C4C=CCC(C)C4C(=O)N3Cc3ccccc3)ccc3ccccc23)cc1OC` (stereo not given)?
A549 viability: -15%; Nrf2 block: 21µM*

What do the screens show for `COc1ccc(CC(=O)Nc2cccc(S(=O)(=O)N3CCCCC3)c2)cc1`?
A549 viability: -2%; TCR activator: -4%; CCT modulator: -1; A-T KAP1 phos: 7%; Nrf2 ARE act: 2%; Nrf2 block: inconclusive

How did O=C(NCC1OCCc2ccccc21)c1ccc(NC(=O)c2ccccc2Cl)cc1 (stereo not given) do in these assays?
A549 viability: 2%; TCR activator: -6%[46.1 µM]; CCT modulator: -4; A-T KAP1 phos: -9%; Nrf2 ARE act: 0%; Nrf2 block: 21µM*

What do the screens show for `O=C(O)c1ccc(C(=O)Nc2cccc3cccnc23)cc1`?
A549 viability: -1%; Nrf2 block: 14%

How did COc1ccc(C)cc1S(=O)(=O)N(CC(=O)O)c1ccc(F)cc1 do in these assays?
A549 viability: -1%; TCR activator: -7%; CCT modulator: -33*; Nrf2 ARE act: 0%

Results for COc1ccc(N(Cc2ccccc2)C(=O)CSc2nnc(Cn3nnc4ccccc43)o2)cc1 ?
A549 viability: -21%; TCR activator: -5%; CCT modulator: -2; A-T KAP1 phos: 3%; Nrf2 ARE act: 3%; Nrf2 block: inconclusive

What do the screens show for `CCOc1cc(/C=N/N=C(\N)c2nonc2N)cc(Br)c1OCc1cccc2ccccc12`?
A549 viability: inconclusive; TCR activator: -23%; CCT modulator: -3; A-T KAP1 phos: 1%; Nrf2 ARE act: 4%; Nrf2 block: 21µM*

What do the screens show for `O=C(Nc1cccc(S(=O)(=O)Nc2ccccc2Cl)c1)c1ccc(Cl)nc1`?
A549 viability: -15%; TCR activator: -1%[46.1 µM]; CCT modulator: -8; A-T KAP1 phos: -3%; Nrf2 ARE act: -1%; Nrf2 block: 5.2µM*

How did CCCCN1/C(=C/c2ccc3ccccc3[n+]2CC)Sc2ccccc21 do in these assays?
A549 viability: inconclusive; TCR activator: 8%; CCT modulator: -1; A-T KAP1 phos: -4%; Nrf2 ARE act: 0%[9.22 µM]; Nrf2 block: inconclusive

How did N=C1/C(=C\c2coc3ccccc3c2=O)C(=O)N=C2SC=CN12 do in these assays?
A549 viability: -2%; TCR activator: -6%; CCT modulator: -2; A-T KAP1 phos: -4%; Nrf2 ARE act: 18µM*; Nrf2 block: 0%

Results for O=C(CN1C(=O)S/C(=C\c2cccc(Cl)c2)C1=O)NC1C=CS(=O)(=O)C1 (stereo not given) ?
A549 viability: 1%; TCR activator: -6%; CCT modulator: -2; A-T KAP1 phos: 5%; Nrf2 ARE act: 5%; Nrf2 block: 0%

How did COc1ccc(Cn2ccc3nc(C)c(C(=O)Nc4cc(C)cc(C)c4)cc3c2=O)cc1 do in these assays?
A549 viability: 10%; Nrf2 ARE act: 0%; Nrf2 block: 7%
